# The supplement of paper PMC8699584
# ± gives the standard deviation of the averaged measurements.
# Legend:
# Molm13 = experiment: cell viability relative to DMSO control (bortezomib = 0%); higher = less growth inhibition; details: 10 nM; 72 h
# Method in brief: (§1)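 Viability was determined with CellTiter-Glo luminescence. Acute myeloid leukemia cells (1000 per well, 50 µL) were exposed for 72 h to 679 approved and investigational compounds at a single 10 nM dose in 384-well plates. Percentages came from per-plate linear regression, setting DMSO-treated wells to 100% and positive-control-treated wells to 0%.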
# Mv4-11 = experiment: as above; details: 10 nM; 72 h
# Method in brief: as §1
smiles,measurement,setting,value
N#CC[C@H](C1CCCC1)n1cc(-c2ncnc3[nH]ccc23)cn1,cell viability,Molm13,87.6 ± 8.3%
same,cell viability,Mv4-11,109 ± 4%
N#C/C(=C\c1ccc(O)c(O)c1)C(=O)Nc1ccccc1,cell viability,Molm13,106 ± 6.4%
same,cell viability,Mv4-11,115 ± 17%
O=C(c1cccc(Cl)c1F)N1CCN(Cc2cccc(Nc3nccs3)n2)CC1,cell viability,Molm13,95.9 ± 11%
same,cell viability,Mv4-11,115 ± 9.6%
COc1cc(Nc2ncc(F)c(Nc3ccc4c(n3)NC(=O)C(C)(C)O4)n2)cc(OC)c1OC,cell viability,Molm13,105 ± 3.9%
same,cell viability,Mv4-11,99.7 ± 6.4%
Nc1[nH]nc2nnc(-c3c(-c4ccccc4)nn4ccccc34)cc12,cell viability,Molm13,95.5 ± 1.6%
same,cell viability,Mv4-11,109 ± 11%
Cn1cc(-c2ccc3c(c2)CCN3C(=O)Cc2cccc(C(F)(F)F)c2)c2c(N)ncnc21,cell viability,Molm13,105 ± 4.7%
same,cell viability,Mv4-11,108 ± 18%
CC(C)=CCC[C@](C)(O[C@@H]1O[C@H](CO)[C@@H](O)[C@H](O)[C@H]1O)[C@H]1CC[C@]2(C)[C@@H]1[C@H](O)C[C@@H]1[C@@]3(C)CC[C@H](O)C(C)(C)[C@@H]3[C@@H](O[C@@H]3O[C@H](CO)[C@@H](O)[C@H](O)[C@H]3O[C@@H]3OC[C@@H](O)[C@H](O)[C@H]3O)C[C@]12C [Notoginsenoside R1],cell viability,Molm13,110 ± 13%
same,cell viability,Mv4-11,105 ± 7.3%
O=C(O)c1ccc(-c2c[nH]c3ncc(-c4ccccc4)cc23)cc1C1CCCC1,cell viability,Molm13,107 ± 1.1%
same,cell viability,Mv4-11,96 ± 2.7%
CCOc1cc(C(=O)N2CCC(N3CCN(C)CC3)CC2)ccc1Nc1ncc2c(n1)N(C1CCCC1)c1ccccc1C(=O)N2C,cell viability,Molm13,111 ± 7.2%
same,cell viability,Mv4-11,96.1 ± 19%
Nc1ncnc2c1ncn2[C@@H]1O[C@H](COP(=O)(O)O)[C@@H](O)[C@H]1O [Adenosine 5'-monophosphate],cell viability,Molm13,96 ± 7.5%
same,cell viability,Mv4-11,113 ± 2.5%
